# Test results from PubChem BioAssay AID2314 (National Center for Advancing Translational Sciences (NCATS), 2010).
# Among all 300,000 compounds or so, about 37,000 (12%) were called active. The entries come from a sample that favours actives as a whole. Values without a mark were called inactive. No stated cut-off is given here; in the data, active means max response mostly above about 13% (no sharp cut-off); inactive means mostly below about 14%.
# Assay: Cycloheximide Counterscreen for Small Molecule Inhibitors of Shiga Toxin; further: read at 38.3 µM for the half of the compounds with a filed dose; 0% is about no effect
# Conditions: cell reporter, cycloheximide protein synthesis inhibition counterscreen; active compounds read high
row,Structure (SMILES),max response
1,CCOC(=O)c1sc(NC(=O)CSc2nc(O)c(Cc3ccccc3)c(=O)[nH]2)nc1C,39.7% (active)
2,CCOC(=O)C1CN(S(=O)(=O)c2ccc(OC)cc2)c2cc(Cl)ccc2O1 (stereo unspecified),-3.3%
3,CCOCN(C(=O)Cn1c(C(C)O)nc2ccccc21)c1c(C)cccc1CC (stereo unspecified),-4.33%
4,Cc1ccc(NC(=O)COc2ccc(/C=C3/NC(=O)NC3=O)cc2)cc1,-1.82%
5,Cc1cc(NC(=O)[C@H](C)NC(=O)c2ccco2)ccc1Br,-2.49%
6,O=C(Nc1ccccc1C(=O)O)c1cc(S(=O)(=O)N2CCCCC2)cs1,-3.51%
7,COc1ccc(CCNC(=O)CCn2c(=O)c3ccccc3n(CC(=O)NCC3CCCO3)c2=O)cc1OC (stereo unspecified),11%
8,O=C(Nc1ccccc1)Nc1nc2ccccc2s1,37.9% (active)
9,Cc1ccccc1C(=O)Nc1ccccc1Sc1ccccc1,-2.65%
10,COC(=O)c1ccc(C(=O)OC)c(NC(=S)N2CCCCC2)c1,1.84%
11,CCCCN(CCCC)CC(O)Cn1c2ccccc2c(=O)c2ccccc21 (stereo unspecified),1.42%
12,CCNC(=S)NNC(=O)Cc1ccccc1,-1.87%
13,O=C(Nc1ccccc1N1CCN(c2ccccc2)CC1)c1cccc(F)c1,-4.37%
14,OC(CNC1CCCC1)COc1ccc(F)cc1 (stereo unspecified),-1.08%
15,COc1ccc(/C=C(/NC(=O)c2ccccc2)C(=O)Nc2cccc(C(=O)O)c2)cc1,-3.46%
16,CCc1ccc(-c2nnn(Cc3nc4ccccc4s3)n2)cc1,38.7% (active)
17,Cc1cnc(C(=O)N2CCCC(C(=O)c3ccc(C(F)(F)F)cc3)C2)cn1 (stereo unspecified),-6.02%
18,Cc1cccc(NC(=O)NC(=S)NC(=O)c2ccccc2)c1,42.2% (active)
19,CCOc1ccc(Nc2nc(Cl)nc(N3CCN(c4ccc(OC)cc4)CC3)n2)cc1,1.38%
20,COc1ccc(NC(=O)CN2C(=O)COc3ccc(S(=O)(=O)N4CCOCC4)cc32)c(OC)c1,-3.45%
21,COc1ccc(C(=O)Nc2ncc3c(n2)-c2ccccc2CC3)cc1,1.82%
22,O=C(N/N=C/c1ccoc1)c1ccc(Cl)cc1Cl,28.2% (active)
23,CN(C(=O)COC(=O)CNC(=O)C12CC3CC(CC(C3)C1)C2)c1ccccc1,1.16%
24,COc1ccc(CCNC(=O)c2nnc(CS(=O)(=O)c3ccccc3)o2)cc1OC,-0.612%

row,Structure (SMILES),max response
1,COc1ccc(Cl)cc1NC(=O)NCC1CCN(Cc2ccccc2F)CC1,-0.34%
2,COc1ccc(C(=O)NC2CC(C)(C)Cc3c2cnn3-c2ccccc2C)o1 (stereo unspecified),-0.937%
3,COc1ccc(C(=O)NNC(=O)c2cc(C)[nH]n2)cc1,3.07%
4,Cc1ccc(C2C3=C(Nc4[nH]n(-c5ccccc5)c(=O)c42)c2ccccc2C3=O)cc1 (stereo unspecified),-3.8%
5,CCC1=Nc2cc(C(=O)NCCCN3CCOCC3)ccc2Sc2ccc(Br)cc21,-2.78%
6,O=C(c1ccc2c(c1)OCO2)N1CCOCC1,-3.42%
7,O=C(CSc1n[nH]c(=O)n1-c1ccccc1)Nc1ccccc1C(F)(F)F,-2.47%
8,COc1ccc(C2CC(=O)NC(=O)C2)cc1,5.71%
9,COc1cccc2sc(N(CCCN(C)C)C(=O)C(c3ccccc3)c3ccccc3)nc12,-11.2%
10,Cc1ccsc1/C=N/Nc1ccc(Cl)nn1,14% (active)
11,O=C(Nc1ccc(NC(=O)c2cccs2)cn1)c1ccco1,51.1% (active)
12,CC(=O)c1ccc(NC(=O)c2sc3nc4n(c(=O)c3c2C)CCCCC4)cc1,47.8% (active)
13,N#CCC(=O)N/N=C/c1ccc(SCC(=O)Nc2ccccc2)o1,2.34%
14,Cc1c(C2=CCN(S(=O)(=O)c3ccc(Cl)cc3)CC2)c2ccccc2n1C,-3.88%
15,O=C(CSC1=Nc2ccccc2C2=NC(CC(=O)NCc3ccco3)C(=O)N12)NCc1ccco1 (stereo unspecified),6.84%
16,Cc1c(S(=O)(=O)N2CC(C)CC(C)C2)c(=O)n(C)c(=O)n1C (stereo unspecified),-2.35%
17,O=C(/C=N/O)Nc1ccccc1,-2.41%
18,Cc1[nH]c(C)c(S(=O)(=O)N2CCC(C)CC2)c1C(=O)N1CCCC1,-1.96%
19,COc1ccc(S(=O)(=O)N2CCOCC2)cc1C(=O)NC1CCCCC1,-2.56%
20,CCOc1ccc(CCNC(=O)CCc2nnc3ccc(N4CCCC4)nn23)cc1OCC,1.2%
21,Cc1n[nH]c(C)c1S(=O)(=O)N1CCCC(C(=O)Nc2ccc(Br)cc2)C1 (stereo unspecified),-4.38%
22,COc1ccccc1C(=O)COC(=O)CNS(=O)(=O)c1ccc(NC(C)=O)cc1,3.07%
23,COc1cc2ccccc2cc1C(=O)Nc1ccccc1C,29.7% (active)
24,COc1ccc(C(=O)NCCCN2CCOCC2)cc1Br,0.527%

row,Structure (SMILES),max response
1,CC1(C)CC2CC(C)(CN2c2ncnc3ccc(Br)cc23)C1 (stereo unspecified),-0.269%
2,Cc1cccc(OCC(=O)NCCCNC(=O)c2ccccn2)c1,-3.32%
3,Cn1ncc(Br)c1C(=O)NC1CCCC1,-6.23%
4,Cn1cccc1-c1nc2ccccc2n1C,18% (active)
5,CCOC(=O)C1(CCOC)CCN(Cc2ccc(C(=O)OC)cc2)CC1,19.1% (active)
6,CC(C)(C)NC(=O)c1ccc(Cn2cc(C(F)(F)F)ccc2=O)cc1,-2.26%
7,O=C(CSCc1ccccc1)N1CCc2ccccc21,50.5% (active)
8,CCOc1ccc(N/C=C/C(=O)c2ccccc2)cc1,38.2% (active)
9,CC(=O)Nc1cc2ccc(OC(C)=O)cc2oc1=O,-3.66%
10,Cc1ccc(/C=N/NC(=O)c2sccc2OCc2ccc(F)cc2)cc1,16.2% (active)
11,CCCC(=O)N1CCN(c2nnc(-c3ccc(C)cc3)c3ccccc23)CC1,-7.1%
12,O=C(N/C(=C/c1ccc(Cl)cc1)C(=O)N1CCCCC1)c1ccco1,-0.943%
13,CCOc1ccc(NC(=O)CN(C)CC(=O)Nc2cccc(Cl)c2C)cc1OCC,-1.94%
14,COc1ccc(NC(=O)CCN2CCCC2)c(OC)c1,-1.44%
15,COc1cc2c(cc1OC)C(c1ccccc1Br)NC(=O)C2 (stereo unspecified),2.36%
16,Cc1ccc(OCC(=O)Nc2ccc(C(=O)O)cc2NC(=O)COc2ccc(C)c(C)c2)cc1C,7.55%
17,O=C(/C=C/c1ccco1)NC(=S)Nc1ccccc1Br,21% (active)
18,O=C(C1CCN(S(=O)(=O)Cc2ccccc2)CC1)N1CCCc2ccccc21,11.2%
19,COCC1CCN(C(=O)C2CCC(=O)N(Cc3cccc(C(F)(F)F)c3)C2)CC1 (stereo unspecified),29.7% (active)
20,Cc1cccc(NC(=S)Nc2ccc(Cl)c(Cl)c2)c1,-1.87%
21,Cc1nn(Cc2ccc(Cl)c(Cl)c2)c(C)c1NC(=O)c1cc(C2CC2)on1,-1.12%
22,CC(=O)c1ccc(N2CCN(C(=O)CCNC(=O)Cn3ccc4ccccc4c3=O)CC2)cc1,-4.48%
23,O=C(CN(c1ccc2c(c1)OCCO2)S(=O)(=O)c1ccccc1)Nc1ccc2c(c1)OCO2,11.4%
24,NS(=O)(=O)c1ccc(CCNC(=O)Nc2ccc(Cl)cc2)cc1,11%

row,Structure (SMILES),max response
1,CCN(CC(=O)Nc1ccc(Cl)c(S(=O)(=O)N(C)C)c1)Cc1nc2ccccc2c(=O)[nH]1,-3.17%
2,Cc1cccc(C)c1OCC(=O)NC(Cc1c[nH]c2ccccc12)C(=O)O (stereo unspecified),-0.482%
3,Cc1oc2c(F)c(F)c(F)c(F)c2c1S(=O)(=O)Nc1cccc(C(F)(F)F)c1,2.32%
4,Cc1ccc(NC(=O)c2cc(-c3ccc(C)o3)nc3ccccc23)nc1,-0.954%
5,COc1cc(C(=O)N[C@@H](C)C(=O)NCc2ccco2)cc(OC)c1OC,-1.35%
6,Cc1ccccc1NC(=O)NNC(=O)OC(C)(C)C,-3.59%
7,Cc1cc(C)nc(N(C#N)CC(=O)Nc2ccccc2)n1,-2.23%
8,Cc1nc(N2CCCCC2)sc1C=O,-2.42%
9,CCOC(=O)C1=C(C)NC2=C(C(=O)CC(C)(C)C2)C1c1ccsc1 (stereo unspecified),8.09%
10,COc1ccc(CNc2cc(C)cc(C)c2)cc1OC,-1.54%
11,CCCCNS(=O)(=O)c1ccc2nc(SCC(=O)Nc3cc(C)cc(C)c3)[nH]c2c1,-6.32%
12,COc1cccc(CNC(=O)COc2cc(O)c3c(c2)OC(C)(C)CC3=O)c1,6.81%
13,Cc1ccccc1OCC(=O)Nc1ccc(S(=O)(=O)N2CCOCC2)cc1,4.38%
14,O=S(=O)(Nc1ccccn1)c1cccc(S(=O)(=O)c2ccc(Cl)cc2)c1,1.04%
15,O=C(N/N=C/c1cccc([N+](=O)[O-])c1)C1CC(=O)N(c2ccc(Br)cc2)C1 (stereo unspecified),0.637%
16,Cc1ccccc1NC(=O)CSc1nc2ccc(Nc3nc(N4CCOCC4)nc(N4CCOCC4)n3)cc2s1,-3.62%
17,Cc1cc(C)cc(NC(=O)N2CCCCCCC2)c1,-5.05%
18,CC1(C(=O)NNC(=S)NCC2CCCO2)CC1(Cl)Cl (stereo unspecified),-4.02%
19,Cc1cc(C)c(C2C3=C(Nc4c2c(C)nn4-c2ccccn2)c2ccccc2C3=O)c(C)c1 (stereo unspecified),-1.26%
20,Brc1cccc(-c2nnc3n2CCC3)c1,-1.45%
21,COc1cccc(-n2c(=S)[nH]c3c(oc4ccccc43)c2=O)c1,18.5% (active)
22,CCOC(=O)CSC1=N/C(=C/c2ccc(-n3cncn3)cc2)C(=O)N1C(C)=O,-4.18%
23,C/C(=N/NC(=O)c1ccn(C)n1)c1ccncc1,51.6% (active)
24,CN1CCN(S(=O)(=O)c2cccc(C(=O)Nc3cccc(S(N)(=O)=O)c3)c2)CC1,5.45%
